# Experimental data from PubChem BioAssay (NCATS).
# Results filed as inconclusive are left out. The source made the active and inactive calls. The call rests on the fitted dose curve; in most records, active means well fitted inhibition curve with a large enough effect; inconclusive means small, poorly fitted or top-dose-only effect; inactive means flat fitted curve, though single readings scatter. Peptide text beside a SMILES is read from it.
# Test system: DIV17
# Assay: qHTS profiling for inhibitors of Plasmodium falciparum proliferation (AID 504749); further: nearly all actives have a fitted effect of over 60% in size;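 on activity, negative = inhibition: 0% = DMSO vehicle and full inhibition = artemisinin control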
# Conditions: P. falciparum in erythrocytes, SYBR Green DNA, 72 h; series mostly up to 12.8 µM; activity, negative = inhibition: at the top concentration
# Procedure, shortened: (§1)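 Infected RBCs, 0.3% parasitemia/2.5% Hct final; cpd 72 h, 37 C, 5% CO2; lysis buffer with saponin/triton/SYBR Green I, o/n RT dark; FI 485/535; norm. to artemisinin (0.29 uM) and DMSO.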
# Potency means the concentration at half of the fitted maximal effect.
SMILES,"activity, negative = inhibition",Potency
CC(=O)N[C@H](CC(C)C)C(=O)O,1.02% [at 28.7 µM] (inactive),–
CC(C)C1CCC(C(=O)NC(Cc2ccccc2)C(=O)O)CC1 (configuration not stated),5.57% [at 28.7 µM] (inactive),–
COc1ccc2cc(C(C)CO)ccc2c1 (configuration not stated),1.77% [at 28.7 µM] (inactive),–
COc1ccc2cc1Oc1ccc(cc1)CC1c3c(cc4c(c3Oc3cc5c(cc3OC)CCN(C)C5C2)OCO4)CCN1C (configuration not stated),–,7.57 µM (active)
CNC1C(OC2C(O[C@@H]3C(O)C(O)[C@@H](N=C(N)N)C(O)C3N=C(N)N)OC(C)[C@@]2(O)CO)OC(CO)C(O)C1O (some centres not stated),-1.97% [at 28.7 µM] (inactive),–
CC1C2CCC3C4CC=C5CC(N(C)C)CC[C@@]5(C)C4CC[C@@]32CN1C (some centres not stated),-7.12% [at 28.7 µM] (inactive),–
C[C@]12C=CC(=O)C=C1CCC1C2C(O)C[C@]2(C)C1CC[C@]2(O)C(=O)CO (some centres not stated),-1.06% [at 28.7 µM] (inactive),–
CN(C)CCc1c[nH]c2ccc(CC3COC(=O)N3)cc12 (configuration not stated),2.98% [at 28.7 µM] (inactive),–
NCC1CCC(N)C(O[C@@H]2C(O)[C@H](O[C@H]3OC(CO)C(O)C(N)C3O)[C@@H](N)C[C@H]2N)O1 (some centres not stated),-4.53% [at 28.7 µM] (inactive),–
OCC1O[C@H](OC2C(CO)O[C@@](O)(CO)C2O)C(O)C(O)C1O (some centres not stated),-1.72% [at 28.7 µM] (inactive),–
CC1(C)OC2CO[C@]3(COS(N)(=O)=O)OC(C)(C)OC3C2O1 (some centres not stated),0.648% [at 28.7 µM] (inactive),–
CC(=O)OC1CCC2C3CCc4cc(O)ccc4C3CCC12C (configuration not stated),-30% [at 28.7 µM] (inactive),–
CN(C)CCCOC1C(C(O)CO)OC2OC(C)(C)O[C@@H]21 (some centres not stated),5.65% [at 28.7 µM] (inactive),–
COc1cc(C2c3cc4c(cc3C(O[C@@H]3OC5COC(c6cccs6)OC5C(O)C3O)C3COC(=O)C23)OCO4)cc(OC)c1O (some centres not stated),–,4.26 µM (active)

# Test system: DIV30
# Assay: as above
# Conditions: P. falciparum in erythrocytes, SYBR Green DNA, 72 h; series mostly up to 12.8 µM; activity, negative = inhibition: at the top concentration
# Procedure, shortened: as §1
SMILES,"activity, negative = inhibition",Potency
CCC(C)C(=O)OC1CCC=C2C=CC(C)C(CCC3CC(O)CC(=O)O3)[C@@H]21 (some centres not stated),0.208% [at 28.7 µM] (inactive),–
C[C@]1(c2ccccc2)OC(C(=O)O)=CC1=O,7.56% [at 28.7 µM] (inactive),–
OCC1OC([S-])[C@H](O)C(O)C1O.[Au+] (some centres not stated),-2.35% [at 28.7 µM] (inactive),–
COC(=O)N/N=C/C1=C[N+](=O)c2ccccc2[N+]1=O,-0.346% [at 28.7 µM] (inactive),–
CN1CC(=O)N=C1N,-8.53% [at 28.7 µM] (inactive),–
CNC1CC(N)[C@H](O)[C@@H](O[C@@H]2OC(CO)C3OC4(OC(C(N)CO)C(O)C(O)C4O)O[C@@H]3[C@H]2O)C1O (some centres not stated),0.235% [at 28.7 µM] (inactive),–
COC1C=CO[C@@]2(C)Oc3c(C)c(O)c4c(O)c(c(C=NN5CCN(C)CC5)c(O)c4c3C2=O)NC(=O)/C(C)=C\C=CC(C)C(O)[C@@H](C)C(O)C(C)[C@H](OC(C)=O)C1C (some centres not stated),–,0.536 µM (active)
CC(=O)N[C@@H]1C(O)OC(CO)C(O)C1O (some centres not stated),-8.75% [at 28.7 µM] (inactive),–
CCC(CCC(C)C1CCC2C3CC=C4CC(O)CC[C@@]4(C)C3CC[C@@]12C)C(C)C (some centres not stated),-0.723% [at 28.7 µM] (inactive),–
O=C1OC(CO)C(O)C(O)C1O (configuration not stated),-0.461% [at 28.7 µM] (inactive),–
COc1ccc(CC(N)C(=O)NC2C(CO)OC(n3cnc4c(N(C)C)ncnc43)C2O)cc1 (configuration not stated),–,0.849 µM (active)
CCCC(=O)O[C@]1(C(=O)CO)CCC2[C@@H]3CCC4=CC(=O)CC[C@]4(C)C3C(O)C[C@]21C (some centres not stated),-2.33% [at 28.7 µM] (inactive),–
COC(=O)C(Cc1ccccc1)NC(=O)C(N)CC(=O)O (stereo not drawn) (H-Asp-Phe-OMe; configuration not given here),2.04% [at 28.7 µM] (inactive),–
CC[C@@]12CCCN3CCc4c(n(c5ccccc45)[C@](O)(C(=O)OC)C1)C32 (some centres not stated),-13.4% [at 28.7 µM] (inactive),–
CC1(C)SC2C(N3C(=O)C(c4ccccc4)NC3(C)C)C(=O)N2C1C(=O)O (configuration not stated),7.61% [at 28.7 µM] (inactive),–
CC1CCC(C(C)C)C(=O)C1 (configuration not stated),-2.96% [at 28.7 µM] (inactive),–
CC(=O)N[C@H](CC(C)C)C(=O)O,-9.84% [at 28.7 µM] (inactive),–
CC(C)C1CCC(C(=O)NC(Cc2ccccc2)C(=O)O)CC1 (configuration not stated),-1.3% [at 28.7 µM] (inactive),–
COc1ccc2cc(C(C)CO)ccc2c1 (configuration not stated),0.482% [at 28.7 µM] (inactive),–
CNC1C(OC2C(O[C@@H]3C(O)C(O)[C@@H](N=C(N)N)C(O)C3N=C(N)N)OC(C)[C@@]2(O)CO)OC(CO)C(O)C1O (some centres not stated),3.12% [at 28.7 µM] (inactive),–
CC1C2CCC3C4CC=C5CC(N(C)C)CC[C@@]5(C)C4CC[C@@]32CN1C (some centres not stated),0.57% [at 28.7 µM] (inactive),–
C[C@]12C=CC(=O)C=C1CCC1C2C(O)C[C@]2(C)C1CC[C@]2(O)C(=O)CO (some centres not stated),-15.9% [at 28.7 µM] (inactive),–
CN(C)CCc1c[nH]c2ccc(CC3COC(=O)N3)cc12 (configuration not stated),-9.58% [at 28.7 µM] (inactive),–
NCC1CCC(N)C(O[C@@H]2C(O)[C@H](O[C@H]3OC(CO)C(O)C(N)C3O)[C@@H](N)C[C@H]2N)O1 (some centres not stated),-2.3% [at 28.7 µM] (inactive),–
OCC1O[C@H](OC2C(CO)O[C@@](O)(CO)C2O)C(O)C(O)C1O (some centres not stated),-6.51% [at 28.7 µM] (inactive),–
CC1(C)OC2CO[C@]3(COS(N)(=O)=O)OC(C)(C)OC3C2O1 (some centres not stated),0.339% [at 28.7 µM] (inactive),–
CC(=O)OC1CCC2C3CCc4cc(O)ccc4C3CCC12C (configuration not stated),-2.85% [at 28.7 µM] (inactive),–
CN(C)CCCOC1C(C(O)CO)OC2OC(C)(C)O[C@@H]21 (some centres not stated),-4.59% [at 28.7 µM] (inactive),–
COc1cc(C2c3cc4c(cc3C(O[C@@H]3OC5COC(c6cccs6)OC5C(O)C3O)C3COC(=O)C23)OCO4)cc(OC)c1O (some centres not stated),–,2.13 µM (active)

# Test system: Dd2
# Assay: as above
# Conditions: P. falciparum in erythrocytes, SYBR Green DNA, 72 h; series mostly up to 12.8 µM; activity, negative = inhibition: at the top concentration
# Procedure, shortened: as §1
SMILES,"activity, negative = inhibition",Potency
C[C@]1(c2ccccc2)OC(C(=O)O)=CC1=O,6.16% [at 28.7 µM] (inactive),–
OCC1OC([S-])[C@H](O)C(O)C1O.[Au+] (some centres not stated),-16.1% [at 28.7 µM] (inactive),–
COC(=O)N/N=C/C1=C[N+](=O)c2ccccc2[N+]1=O,-10.1% [at 28.7 µM] (inactive),–
CN1CC(=O)N=C1N,2.64% [at 28.7 µM] (inactive),–
CNC1CC(N)[C@H](O)[C@@H](O[C@@H]2OC(CO)C3OC4(OC(C(N)CO)C(O)C(O)C4O)O[C@@H]3[C@H]2O)C1O (some centres not stated),4.09% [at 28.7 µM] (inactive),–
COC1C=CO[C@@]2(C)Oc3c(C)c(O)c4c(O)c(c(C=NN5CCN(C)CC5)c(O)c4c3C2=O)NC(=O)/C(C)=C\C=CC(C)C(O)[C@@H](C)C(O)C(C)[C@H](OC(C)=O)C1C (some centres not stated),–,0.251 µM (active)
CCC(CCC(C)C1CCC2C3CC=C4CC(O)CC[C@@]4(C)C3CC[C@@]12C)C(C)C (some centres not stated),7.06% [at 28.7 µM] (inactive),–
O=C1OC(CO)C(O)C(O)C1O (configuration not stated),11% [at 28.7 µM] (inactive),–
COc1ccc(CC(N)C(=O)NC2C(CO)OC(n3cnc4c(N(C)C)ncnc43)C2O)cc1 (configuration not stated),–,0.355 µM (active)
CCCC(=O)O[C@]1(C(=O)CO)CCC2[C@@H]3CCC4=CC(=O)CC[C@]4(C)C3C(O)C[C@]21C (some centres not stated),14.1% [at 28.7 µM] (inactive),–
COC(=O)C(Cc1ccccc1)NC(=O)C(N)CC(=O)O (stereo not drawn) (H-Asp-Phe-OMe; configuration not given here),0.579% [at 28.7 µM] (inactive),–
CC1(C)SC2C(N3C(=O)C(c4ccccc4)NC3(C)C)C(=O)N2C1C(=O)O (configuration not stated),2.39% [at 28.7 µM] (inactive),–
CC1CCC(C(C)C)C(=O)C1 (configuration not stated),3.22% [at 28.7 µM] (inactive),–
CC(=O)N[C@H](CC(C)C)C(=O)O,4.88% [at 28.7 µM] (inactive),–
CC(C)C1CCC(C(=O)NC(Cc2ccccc2)C(=O)O)CC1 (configuration not stated),-0.112% [at 28.7 µM] (inactive),–
COc1ccc2cc(C(C)CO)ccc2c1 (configuration not stated),-0.589% [at 28.7 µM] (inactive),–
COc1ccc2cc1Oc1ccc(cc1)CC1c3c(cc4c(c3Oc3cc5c(cc3OC)CCN(C)C5C2)OCO4)CCN1C (configuration not stated),–,2.24 µM (active)
CNC1C(OC2C(O[C@@H]3C(O)C(O)[C@@H](N=C(N)N)C(O)C3N=C(N)N)OC(C)[C@@]2(O)CO)OC(CO)C(O)C1O (some centres not stated),6.62% [at 28.7 µM] (inactive),–
CC1C2CCC3C4CC=C5CC(N(C)C)CC[C@@]5(C)C4CC[C@@]32CN1C (some centres not stated),-8.43% [at 28.7 µM] (inactive),–
C[C@]12C=CC(=O)C=C1CCC1C2C(O)C[C@]2(C)C1CC[C@]2(O)C(=O)CO (some centres not stated),-0.671% [at 28.7 µM] (inactive),–
COc1ccc2c(c1)N(C[C@@H](C)CN(C)C)c1ccccc1S2,-22.6% (inactive),–
CCOC(=O)C1=CC(OC(CC)CC)C(NC(C)=O)C(N)C1 (configuration not stated),0.401% [at 28.7 µM] (inactive),–
CN(C)CCc1c[nH]c2ccc(CC3COC(=O)N3)cc12 (configuration not stated),5.47% [at 28.7 µM] (inactive),–
NCC1CCC(N)C(O[C@@H]2C(O)[C@H](O[C@H]3OC(CO)C(O)C(N)C3O)[C@@H](N)C[C@H]2N)O1 (some centres not stated),10% [at 28.7 µM] (inactive),–
OCC1O[C@H](OC2C(CO)O[C@@](O)(CO)C2O)C(O)C(O)C1O (some centres not stated),-3% [at 28.7 µM] (inactive),–
CC1(C)OC2CO[C@]3(COS(N)(=O)=O)OC(C)(C)OC3C2O1 (some centres not stated),-0.147% [at 28.7 µM] (inactive),–
CC(=O)OC1CCC2C3CCc4cc(O)ccc4C3CCC12C (configuration not stated),-1.05% [at 28.7 µM] (inactive),–
CN(C)CCCOC1C(C(O)CO)OC2OC(C)(C)O[C@@H]21 (some centres not stated),0.135% [at 28.7 µM] (inactive),–
COc1cc(C2c3cc4c(cc3C(O[C@@H]3OC5COC(c6cccs6)OC5C(O)C3O)C3COC(=O)C23)OCO4)cc(OC)c1O (some centres not stated),–,1.41 µM (active)
